# Source: PubChem BioAssay AID933 (National Center for Advancing Translational Sciences (NCATS), 2007)
# Records with an inconclusive call do not appear. Values without a mark were called inactive. Active and inactive are the calls of the source. Calls follow the shape of the dose curve; as a rule, active = well fitted activation curve with a large enough effect in the signal ratio, with a control signal flat; inconclusive = small, poorly fitted or top-dose-only effect, or a change in a side signal; inactive = flat fitted curve, though single readings scatter; the % refers to the signal ratio.
# Molecular target: Thyrotropin receptor (Homo sapiens) (UniProt P16473)
# Assay: Secondary Concentration-Response Assay for Agonists of the Thyroid Stimulating Hormone Receptor: HTRF Activity Detection;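 also: HEK 293 cells stably expressing human TSHR with RO 20-1724 phosphodiesterase inhibitor; % of control where 0% means no effect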
# Details: HEK293-TSHR cells, cAMP HTRF ratio, 30 min; series mostly up to 91.7 µM
# Text: NIH Chemical Genomics Center [NCGC]
# NIH Molecular Libraries Screening Centers Network [MLSCN]
# PI Name: Dr. Marvin Gershengorn, NIH
# Confirmation of Thyroid Stimulating Hormone Receptor Agonists
# TSH is an alpha/beta heterodimeric glycoprotein hormone secreted from the anterior pituitary gland which belongs to the glycoprotein hormone family. The actions of TSH are mediated by a seven-transmembrane receptor, which upon TSH binding couples preferentially to the G-alpha (s) protein (Gs), resulting in activation of adenylate cyclase and increase in cyclic adenosine 3', 5' monophosphate (cAMP). The TSH receptor (THSR) is mainly expressed in thyroid follicular cells and regulates their growth and function. Recombinant TSH is used to activate TSHR in patients with thyroid cancer receiving thyroid hormone suppression therapy and to screen for residual tumor after surgery, but it is expensive and must be administered intramuscularly. An orally active small molecule TSHR agonist would serve as an invaluable research tool for studying TSHR pharmacology and physiology, and would have multiple advantages in therapeutic settings. However, no selective small molecule agonist of the TSH receptor exists, and no small molecule screen for TSHR agonists has ever been reported.
# A confirmatory assay of putative TSHR agonists was conducted on a different TSHR transfected HEK 293 cell line, using an orthogonal detection technology to measure cAMP stimulation: antibody-based Homogeneous Time Resolved Fluorescence (HTRF).
# NCGC Assay Protocol Summary:
# Homogeneous Time Resolved Fluorescence (HTRF) cAMP Assay. HEK 293 cells stably transfected with a vector containing the TSHR and maintained under hygromycin selection were obtained from the laboratory of Dr. Marvin Gershengorn. […] Plates were measured using the Envision plate reader (PerkinElmer, Boston, MA) with excitation at 330 nm and emissions of 615 nm and 660 nm.
# Keywords: Thyroid-stimulating hormone TSH, TSHR, TSHR agonist, quantitative high throughput screening, qHTS, HTS, probe identification, CNG, cAMP, cyclic nucleotide gated ion channel PubChem
# Sequence of Thyrotropin receptor (Homo sapiens) (P16473 whole entry, looked up): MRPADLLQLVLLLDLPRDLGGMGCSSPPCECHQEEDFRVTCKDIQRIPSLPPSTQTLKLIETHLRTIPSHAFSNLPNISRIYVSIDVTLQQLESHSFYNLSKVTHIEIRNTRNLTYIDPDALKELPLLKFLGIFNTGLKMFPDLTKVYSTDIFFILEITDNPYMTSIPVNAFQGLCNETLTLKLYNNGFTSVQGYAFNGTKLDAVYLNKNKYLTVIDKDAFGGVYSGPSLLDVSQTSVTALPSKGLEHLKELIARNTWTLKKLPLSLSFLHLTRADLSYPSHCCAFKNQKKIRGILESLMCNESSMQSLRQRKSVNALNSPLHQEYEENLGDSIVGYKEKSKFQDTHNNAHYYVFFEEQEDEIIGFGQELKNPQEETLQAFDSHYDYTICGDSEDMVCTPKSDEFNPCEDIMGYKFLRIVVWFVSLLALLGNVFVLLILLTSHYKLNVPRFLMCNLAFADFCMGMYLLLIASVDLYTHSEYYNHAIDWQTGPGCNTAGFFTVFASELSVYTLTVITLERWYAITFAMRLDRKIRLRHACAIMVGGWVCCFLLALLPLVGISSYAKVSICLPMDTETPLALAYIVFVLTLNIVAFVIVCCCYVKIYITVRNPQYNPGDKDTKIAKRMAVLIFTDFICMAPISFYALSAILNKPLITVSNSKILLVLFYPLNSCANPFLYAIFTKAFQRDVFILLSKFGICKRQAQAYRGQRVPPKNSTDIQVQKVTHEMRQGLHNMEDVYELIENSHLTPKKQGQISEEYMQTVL
Structure (SMILES),activation,outcome
O=c1[nH]c(=O)n(Cc2ccco2)c(O)c1C=NC1CC1,-0.432% [at 0.00035 µM],–
C=CCN1C(=O)C2(C(C(=O)OC)=C(N)Oc3c2c(=O)oc2ccccc32)c2ccccc21 (stereo not drawn),–,inactive
CCOC(=O)C1=C(N)Oc2c(c(=O)oc3ccccc23)C12C(=O)N(C)c1ccccc12 (stereo not drawn),–,inactive
